Inconclusive results are not listed. Calls of active or inactive are those of the source. Unless noted, the call rests on the fitted dose curve; in most records, active means well fitted curve in the direction sought with a large enough effect; inconclusive means small, poorly fitted or top-dose-only effect, or another doubt; inactive means no such curve, though single readings can be large; an effect the other way counts as inactive or inconclusive.
Legend:
[1] = NS1 protein of Zika virus - qHTS assay to identify small molecule inhibitors in human HEK 293 cells (AID 1347053); settings: HEK293 ZIKV MR766 infection, NS1 TR-FRET, 24 h; series mostly up to 46.1 µM;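 further: plate controls were infected untreated cells for no effect and uninfected cells for full effect; nearly all actives have a fitted effect of over 55% in size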
Summary of the method: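 HEK 293 cells, seeded 20 h at 37 C, were pretreated with compound 1 h, then infected with ZIKV MR766 (MOI = 0.5) for 24 h. NS1 was read by TR-FRET with two anti-NS1 antibodies, normalized to uninfected and infected wells.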

[2] = biological target: T1, Tyrosine-protein phosphatase non-receptor type substrate 1 (Homo sapiens) + Leukocyte surface antigen CD47 (Homo sapiens) (UniProt P78324+Q08722); assay: CD47-SIRPalpha protein protein interaction - HTRF assay qHTS validation (AID 1347058; active means well fitted curve in the direction sought with a large enough effect in the signal ratio, not every such curve was filed as active; the % refers to the signal ratio; further: 0% is about no effect); settings: TR-FRET HTRF CD47-His / biotin-SIRPalpha binding, ratio 665/615; series mostly up to 38.3 µM
Summary of the method: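 TR-FRET read (Ch1/Ch2 ratio) of soluble extracellular CD47 and Avi-biotinylated SIRPalpha domains in PBS pH 7.4 with 0.05% IGEPAL; 7-point compound titration. Sequential 30 min room-temperature steps; non-biotinylated SIRPalpha as control inhibitor.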

[3] = biological target: T1, Tyrosine-protein phosphatase non-receptor type substrate 1 (Homo sapiens) + Leukocyte surface antigen CD47 (Homo sapiens); assay: CD47-SIRPalpha protein protein interaction - Alpha assay qHTS validation (AID 1347059); settings: AlphaScreen CD47-His/biotin-SIRPalpha binding, LOPAC; series mostly up to 38.3 µM;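 further: bead proximity luminescence from CD47 binding SIRPalpha after compound preincubation with SIRPalpha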; further: potency means the concentration at half of the fitted maximal effect; on activity change, negative = inhibition: on the % scale 0 is the no-effect control and ±100 the full control effect
Summary of the method: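 Soluble extracellular domains: Avi-tag biotinylated SIRPalpha (25 nM) preincubated 30 min RT with compound, then 6His-CD47 (12.5 nM) 30 min; Ni-NTA acceptor and streptavidin donor beads (10 ug/mL) 30 min, AlphaScreen read. PBS pH 7.4, 0.05% IGEPAL.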

[4] = biological target: Parathyroid hormone/parathyroid hormone-related peptide receptor (Homo sapiens) (UniProt Q03431); assay: qHTS for PTHR1 Agonists: Optimization Screen against the NCGC LOPAC library (AID 1347079); settings: HEK293 GP2 PTHR1 GloSensor cAMP luminescence, 1 h; series mostly up to 57.1 µM;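 further: GloSensor cAMP luminescence in HEK-293 GP2 cells expressing human PTHR1 with IBMX; 0% is about no effect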
Summary of the method: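 Compounds were tested across a qHTS titration. PTHR1-expressing GP2 cells report cAMP rises via GloSensor luminescence after 1 hr compound exposure at 37C with IBMX present.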

[5] = biological target: N-terminal Xaa-Pro-Lys N-methyltransferase 1 (Homo sapiens) (UniProt Q9BV86); assay: qHTS Assay for Inhibitors of N-terminal methyltransferase 1 (NTMT1): LOPAC validation of the NTMT1 SAHH-coupled ThioGlo3 Assay (AID 1347143); settings: recombinant NTMT1, SAHH-coupled ThioGlo3 fluorescence; series mostly up to 114 µM; further: nearly all actives have a fitted effect of over 70% in size; further: potency means the concentration at half of the fitted maximal effect; on activity change, negative = inhibition: on the % scale 0 is the no-effect control and ±100 the full control effect
Summary of the method: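 Fluorescence read-out (excitation 340nm, emission 450nm) of SAH-derived thiol, measured via SAHH coupling and ThioGlo3, taken immediately and after a 30 min room-temperature reaction, then normalized to the background read. Enzyme: NTMT1 at 125nM; cofactor SAM 100uM in the added reagent.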

[6] = system: Zika virus NS2B-NS3 protease (unlinked); assay: Optimization of GU AMC qHTS for Zika virus inhibitors: Unlinked NS2B-NS3 protease assay (AID 1347151); settings: recombinant ZIKV NS2B-NS3 protease, fluorogenic AMC substrate; series mostly up to 52.5 µM; further: nearly all actives have a fitted effect of over 80% in size; further: potency means the concentration at half of the fitted maximal effect;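 on activity change, negative = inhibition: 0% = no-inhibitor control and -100% = no-enzyme control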
Summary of the method: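 Percent inhibition is derived from the 15-min change in AMC fluorescence, normalized against no-inhibitor and no-enzyme controls, then fitted to a 4-parameter Hill curve. Aprotinin was the intraplate control.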

[7] = biological target: T1, Tyrosine-protein phosphatase non-receptor type substrate 1 (Homo sapiens) + Leukocyte surface antigen CD47 (Homo sapiens); assay: CD47-SIRPalpha protein protein interaction - LANCE assay qHTS validation (AID 1347057; active means well fitted curve in the direction sought with a large enough effect in the signal ratio, with a control signal flat, not every such curve was filed as active; the % refers to the signal ratio; further: 0% is about no effect); settings: Recombinant CD47-His / biotin-SIRPalpha, TR-FRET ratio; series mostly up to 38.3 µM
Summary of the method: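 First, His-tagged CD47 and Eu-labelled anti-His antibody met the compound for 30 min; next, site-specifically biotinylated SIRPalpha was added for 30 min; finally streptavidin-APC was added before reading the TR-FRET ratio.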

[8] = system: Zika virus NS2B-NS3 protease; assay: Primary screen GU AMC qHTS for Zika virus inhibitors (AID 1347154); settings: Zika NS2B-NS3 unlinked protease, AMC fluorogenic substrate; series mostly up to 54.1 µM;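 further: 0% = no-inhibitor control and -100% = no-enzyme control; nearly all actives have a fitted effect of over 70% in size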
Summary of the method: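 Unlinked Zika NS2B hydrophilic domain/NS3 protease domain noncovalent complex (25 nM final) in 10 mM Tris-HCl pH 8.0, 0.01% Tween 20, with AMC peptide substrate. Fluorescence (ex 340, em 450 nm) change over 15 min, room temperature; percent inhibition fitted to 4-parameter Hill equation.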

[9] = system: Zika virus NS2B-NS3 protease (linked construct); assay: Primary screen NINDS Rhodamine qHTS for Zika virus inhibitors (AID 1347160); settings: purified NS2B-NS3 protease, Rhodamine110 substrate fluorescence; series mostly up to 227 µM; further: on the % scale 0 is the no-effect control and ±100 the full control effect; nearly all actives have a fitted effect of over 55% in size
Summary of the method: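 Purified linked NS2B-NS3 protease (NS2B hydrophilic domain joined to NS3 protease by flexible linker), 25 nM in 10 mM Tris-HCl pH 8.0, 0.01% Tween 20. Compounds titrated, 15 min preincubation at room temperature; 1.5 microM Rhodamine110 substrate, FITC fluorescence change over 15 min.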

[10] = biological target: Lysine-specific demethylase 5B (Homo sapiens) (UniProt Q9UGL1); assay: Optimization screen for KDM5B Histone Demethylases FDH coupled qHTS against the LOPAC library (AID 1347166); settings: KDM5B demethylation, FDH-coupled NADH fluorescence (FDH is formaldehyde dehydrogenase); at 57.5 µM (top of the series); further: 0% is about no effect
Summary of the method: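 KDM5BDeltaAP (200nM final) preincubated 10 min with compound, then 12.5uM H3K4Me3, 25uM a-ketoglutarate, ascorbate, Fe(II), NAD+ and FDH added; 50mM HEPES pH 7.5, 0.01% Tween-20. NADH fluorescence (340/450 nm) change over 30 min, room temperature.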

[11] = OV-KATE Cancer Cell Toxicity qHTS against the NCATS CANVASS Library (AID 1347345); settings: OV-KATE cells viability, CellTiter-Glo luminescence, 72 h; series mostly up to 76 µM; further: on the % scale 0 is the no-effect control and ±100 the full control effect
Summary of the method: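 Following a 4 h pre-incubation of 1000 seeded cells, compounds were pinned in an 11-pnt dilution series and left for 72 h; viability then came from CellTiter-Glo.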

[12] = ZIKV-mCherry secondary qHTS for Zika virus inhibitors (AID 1347158); settings: Vero cells, ZIKV-mCherry infection imaging, 48-72 h; series mostly up to 49.2 µM; further: top concentration of the series differs between compounds
Summary of the method: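 After overnight seeding at 37 °C, Vero cells receive compound and then ZIKV-mCherry (MOI 1). Following 48-72 h infection, cells are fixed, counterstained with Hoechst, and imaged; percent infected cells is derived from an mCherry intensity cut-off of 450 RFU.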

[13] = Confirmatory screen NINDS Rhodamine qHTS for Zika virus inhibitors (AID 1347161); settings: purified enzyme assay, Rhodamine110 substrate fluorescence, 15 min; series mostly up to 114 µM; further: potency means the concentration at half of the fitted maximal effect; nearly all actives have a fitted effect of over 60% in size
Summary of the method: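 Single-chain NS2B-NS3 protease, 25 nM, pH 8.0; compounds preincubated 15 min. Activity: Rhodamine110 release from 1.5 microM substrate over 15 min, room temperature, data fitted to 4-parameter Hill.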

[14] = system: Zika virus NS2B-NS3 protease (linked); assay: 384 well plate NINDS AMC confirmatory qHTS for Zika virus inhibitors (AID 1347163); settings: Recombinant NS2B-NS3 protease, Ac-VKTGKR-AMC fluorescence; series mostly up to 100 µM; further: potency means the concentration at half of the fitted maximal effect; nearly all actives have a fitted effect of over 50% in size
Summary of the method: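 Linked protease 5/30/60 nM final; cpds up to 1 mM final, ~15 min preinc. Substrate Ac-VKTGKR-AMC 30 microM final. RT, dark, 25 min; FI ex 355/em 460; normalized to no-enzyme/no-inhibitor ctrls.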

[15] = system: Zika virus NS2B-NS3 protease (linked construct); assay: 384 well plate NINDS Rhodamine confirmatory qHTS for Zika virus inhibitors (AID 1347164); settings: rhodamine-110 peptide substrate fluorescence; series mostly up to 100 µM; further: potency means the concentration at half of the fitted maximal effect; nearly all actives have a fitted effect of over 65% in size
Summary of the method: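 Compounds are incubated about 15 minutes with linked protease (5, 30 or 60 nM final). Rhodamine 110-tagged Ac-LKRR substrate (10 microM final) is added and fluorescence measured after 25 minutes.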

[16] = HepG2 cells viability qHTS for Zika virus inhibitors (AID 1347168); settings: Zika counter-screen; series mostly up to 45.9 µM; further: on the % scale 0 is the no-effect control and ±100 the full control effect
Summary of the method: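 Counter-screen for cytotoxicity of hits from NS2B-NS3 protease qHTS. Overnight-attached cells (2.5 x 10^5 cells/mL, DMEM/4% FBS) were dosed in titration, incubated 24 to 48 hours, then assayed by CellTiter Glo.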

Chain of N-terminal Xaa-Pro-Lys N-methyltransferase 1 (Homo sapiens) (Q9BV86 whole entry, looked up): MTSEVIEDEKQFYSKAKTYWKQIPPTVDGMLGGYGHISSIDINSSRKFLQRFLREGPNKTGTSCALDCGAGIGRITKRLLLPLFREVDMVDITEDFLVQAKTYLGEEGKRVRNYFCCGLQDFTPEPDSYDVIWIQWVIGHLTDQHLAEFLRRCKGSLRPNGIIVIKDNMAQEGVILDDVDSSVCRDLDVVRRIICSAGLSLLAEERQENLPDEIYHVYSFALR
T1 sequence (P78324 whole entry, looked up, the tested form may be a part): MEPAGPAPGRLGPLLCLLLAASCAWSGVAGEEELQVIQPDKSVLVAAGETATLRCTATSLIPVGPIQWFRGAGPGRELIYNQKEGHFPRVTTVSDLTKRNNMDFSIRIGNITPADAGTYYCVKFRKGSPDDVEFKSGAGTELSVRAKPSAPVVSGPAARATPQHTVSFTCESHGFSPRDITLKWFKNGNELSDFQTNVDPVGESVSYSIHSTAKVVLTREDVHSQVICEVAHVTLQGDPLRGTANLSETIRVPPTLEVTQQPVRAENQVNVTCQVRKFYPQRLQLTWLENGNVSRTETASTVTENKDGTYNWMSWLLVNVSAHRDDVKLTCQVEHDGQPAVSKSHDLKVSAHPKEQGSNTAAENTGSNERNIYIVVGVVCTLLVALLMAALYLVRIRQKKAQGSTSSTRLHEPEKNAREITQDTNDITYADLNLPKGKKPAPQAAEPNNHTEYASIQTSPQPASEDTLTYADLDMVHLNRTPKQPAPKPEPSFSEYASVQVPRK
T1 sequence (Q08722 whole entry, looked up, the tested form may be a part): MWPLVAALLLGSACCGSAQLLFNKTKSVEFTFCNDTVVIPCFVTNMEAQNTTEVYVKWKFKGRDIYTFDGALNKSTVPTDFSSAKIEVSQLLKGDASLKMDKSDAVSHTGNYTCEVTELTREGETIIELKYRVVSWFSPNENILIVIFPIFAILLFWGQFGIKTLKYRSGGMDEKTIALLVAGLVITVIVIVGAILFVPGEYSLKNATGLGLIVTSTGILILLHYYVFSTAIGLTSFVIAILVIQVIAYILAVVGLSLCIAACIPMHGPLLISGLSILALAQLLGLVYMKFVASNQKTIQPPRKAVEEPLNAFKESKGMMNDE
Chain of Lysine-specific demethylase 5B (Homo sapiens) (Q9UGL1 whole entry, looked up): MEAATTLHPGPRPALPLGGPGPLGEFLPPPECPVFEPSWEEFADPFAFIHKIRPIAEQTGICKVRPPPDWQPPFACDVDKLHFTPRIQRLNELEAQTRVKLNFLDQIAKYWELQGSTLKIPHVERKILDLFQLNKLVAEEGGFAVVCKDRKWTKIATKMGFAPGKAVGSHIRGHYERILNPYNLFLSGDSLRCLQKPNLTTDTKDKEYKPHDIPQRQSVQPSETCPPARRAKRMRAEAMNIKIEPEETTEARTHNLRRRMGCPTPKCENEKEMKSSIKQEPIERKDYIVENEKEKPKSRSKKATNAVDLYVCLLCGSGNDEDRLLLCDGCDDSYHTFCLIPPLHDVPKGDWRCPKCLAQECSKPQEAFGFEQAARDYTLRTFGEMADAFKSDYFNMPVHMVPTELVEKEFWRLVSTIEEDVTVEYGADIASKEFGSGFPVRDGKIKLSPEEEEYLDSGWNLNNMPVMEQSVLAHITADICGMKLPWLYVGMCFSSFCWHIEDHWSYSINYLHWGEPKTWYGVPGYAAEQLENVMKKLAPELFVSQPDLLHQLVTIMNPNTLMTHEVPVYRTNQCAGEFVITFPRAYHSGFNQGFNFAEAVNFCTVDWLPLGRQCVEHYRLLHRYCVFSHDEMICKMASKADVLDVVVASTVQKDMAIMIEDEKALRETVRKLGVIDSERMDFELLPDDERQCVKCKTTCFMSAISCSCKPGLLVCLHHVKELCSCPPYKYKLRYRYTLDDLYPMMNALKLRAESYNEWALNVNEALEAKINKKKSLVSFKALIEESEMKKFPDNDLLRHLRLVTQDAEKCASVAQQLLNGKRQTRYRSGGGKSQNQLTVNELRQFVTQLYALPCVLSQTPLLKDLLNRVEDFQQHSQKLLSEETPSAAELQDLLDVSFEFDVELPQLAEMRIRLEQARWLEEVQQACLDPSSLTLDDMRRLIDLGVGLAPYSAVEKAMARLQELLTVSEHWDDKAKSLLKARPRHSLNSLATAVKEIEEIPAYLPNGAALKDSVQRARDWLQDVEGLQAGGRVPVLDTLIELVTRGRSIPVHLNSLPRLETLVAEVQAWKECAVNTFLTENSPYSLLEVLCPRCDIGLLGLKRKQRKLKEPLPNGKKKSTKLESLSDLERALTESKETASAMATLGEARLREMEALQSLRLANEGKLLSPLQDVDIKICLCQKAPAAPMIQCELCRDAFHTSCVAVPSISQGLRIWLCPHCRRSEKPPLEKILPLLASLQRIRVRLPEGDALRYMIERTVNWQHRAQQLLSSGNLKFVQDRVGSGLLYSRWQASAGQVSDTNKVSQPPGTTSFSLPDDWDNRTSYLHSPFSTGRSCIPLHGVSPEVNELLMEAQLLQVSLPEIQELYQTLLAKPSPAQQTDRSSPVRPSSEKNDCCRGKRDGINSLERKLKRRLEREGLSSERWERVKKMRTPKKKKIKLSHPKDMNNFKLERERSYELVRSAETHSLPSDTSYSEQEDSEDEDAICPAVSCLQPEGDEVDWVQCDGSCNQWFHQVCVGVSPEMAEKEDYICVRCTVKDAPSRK
Chain of Parathyroid hormone/parathyroid hormone-related peptide receptor (Homo sapiens) (Q03431 whole entry, looked up): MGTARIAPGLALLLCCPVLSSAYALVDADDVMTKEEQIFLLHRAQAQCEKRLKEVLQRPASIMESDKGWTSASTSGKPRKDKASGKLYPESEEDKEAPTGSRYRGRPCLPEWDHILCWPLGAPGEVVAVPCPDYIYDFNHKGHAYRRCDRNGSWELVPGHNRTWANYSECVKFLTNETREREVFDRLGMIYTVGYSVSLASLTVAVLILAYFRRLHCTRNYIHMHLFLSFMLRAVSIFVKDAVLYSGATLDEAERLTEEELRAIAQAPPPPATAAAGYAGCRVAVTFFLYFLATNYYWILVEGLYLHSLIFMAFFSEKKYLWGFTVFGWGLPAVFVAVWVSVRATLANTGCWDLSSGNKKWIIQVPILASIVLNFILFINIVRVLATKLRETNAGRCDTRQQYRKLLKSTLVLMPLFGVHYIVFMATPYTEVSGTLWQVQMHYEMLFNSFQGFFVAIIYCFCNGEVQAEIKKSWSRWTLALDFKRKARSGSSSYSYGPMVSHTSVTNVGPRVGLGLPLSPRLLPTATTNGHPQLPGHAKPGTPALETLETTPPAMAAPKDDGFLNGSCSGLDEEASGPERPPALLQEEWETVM

NC(N)=N[C@@H](CCC(=O)O)C(=O)O
inactive: Potency [1] | outcome [2] | Potency [3] | Potency [4] | Potency [5] | Potency [6]

CC(=O)NCCc1c[nH]c2ccc(O)cc12
inactive: Potency [1] | Potency [7] | Potency [3] | Potency [4] | Potency [6] | Potency [8] | outcome [9] | activity, negative = inhibition [10] -23.2% | outcome [11]

[Li+]
inactive: Potency [1] | outcome [2] | Potency [3] | Potency [4] | Potency [5] | Potency [6] | activity, negative = inhibition [10] -3.55%

CO/N=C(\C(=O)N[C@@H]1C(=O)N2C(C(=O)O)=C(CSc3nc(=O)c(O)nn3C)CSC12)c1csc(N)n1 (some centres not stated)
inactive: Potency [1] | outcome [2] | Potency [3] | Potency [4] | Potency [5] | Potency [6] | activity, negative = inhibition [10] -14.3%

NC(C(=O)N[C@@H]1C(=O)N2C(C(=O)O)=C(Cl)CS[C@H]12)c1ccccc1 (some centres not stated)
inactive: Potency [1] | outcome [2] | Potency [3] | Potency [4] | Potency [5]

Nc1ccc(-c2nc3ccc(-c4nc5ccc(N)cc5[nH]4)cc3[nH]2)cc1
active: Potency [5] 56.2 µM | Potency [6] 26.7 µM
inactive: Potency [1] | Potency [4]

NS(=O)(=O)c1cccc2c1c([N+](=O)[O-])cc1nc(O)c(O)nc12
active: Potency [5] 50.1 µM
inactive: Potency [1] | Potency [3] | Potency [4] | Potency [6] | Potency [8]

CCCc1c(OCCCOc2ccc(OCC(=O)O)cc2)ccc(C(C)=O)c1O
inactive: Potency [1] | outcome [2] | Potency [3] | Potency [4] | Potency [12] | activity, negative = inhibition [10] -6.32% | outcome [16]
active: Potency [13] 3.5 µM | Potency [14] 355 µM | Potency [15] 50.1 µM

C[C@H](NC(=O)/C(C#N)=C/c1ccc(O)c(O)c1)c1ccccc1
active: Potency [5] 25.1 µM | Potency [6] 2.38 µM
inactive: Potency [1] | Potency [3] | Potency [4]

CCCCCCCCCCC/C=C\C(C)(C)/C=C\CCCC(=O)O
inactive: Potency [7] | outcome [2] | Potency [3] | Potency [4] | Potency [5] | activity change, negative = inhibition [8] 13.4% [at 6.83 µM] | activity, negative = inhibition [10] -18.4%
active: Potency [6] 6.7 µM

CC[C@@H]1Cc2cc(O)ccc2C2=C1c1ccc(O)cc1C[C@H]2CC
inactive: Potency [1] | Potency [3] | Potency [4] | Potency [6]
active: Potency [5] 79.4 µM

O=C(O)c1cccnc1C(=O)O
inactive: Potency [7] | outcome [2] | Potency [4] | Potency [5] | Potency [6] | Potency [8]
active: Potency [3] 16.5 µM

CC(C)(C)c1ccc(/C=C/C(=O)Nc2ccc3c(c2)OCCO3)cc1
inactive: Potency [1] | Potency [3] | Potency [4] | activity, negative = inhibition [10] -12.1%

C=C1C(=O)O[C@@H]2[C@H]3O[C@]3(C)CCC=C(C)CC[C@@H]12
inactive: Potency [7] | outcome [2] | Potency [3] | Potency [4] | Potency [5] | Potency [6] | Potency [8]

CC1=C(/C=C/C(C)=C/C=C/C(C)=C\C(=O)O)C(C)(C)CCC1
inactive: Potency [1] | outcome [2] | Potency [3] | Potency [4] | Potency [8] | activity, negative = inhibition [10] -15.4%

CC#CCOC(=O)c1c(C)nc2sc3c(c2c1N)CCC(O)C3 (configuration not stated)
inactive: Potency [1] | Potency [3] | Potency [4]
active: Potency [5] 56.2 µM

COc1cc([C@@H]2c3cc4c(cc3[C@H](O)C3COC(=O)[C@@H]32)OCO4)cc(OC)c1OC (some centres not stated)
inactive: Potency [7] | outcome [2] | Potency [3] | Potency [4] | Potency [5] | Potency [6] | activity, negative = inhibition [10] -3%

From PubChem BioAssay (NCATS)
